Compound activity (PubChem BioAssay)
LmPK inhibitor – inhibitors of Leishmania mexicana pyruvate kinase; actives 0.37% (n = 290,000); Potency, µM (highest dose often 57.5 µM), actives largely listed as inhibitors; purified LmPK, Kinase-Glo ATP luminescence, 1 h; Q27686; AID 1721
Target sequence (Q27686 whole entry, looked up): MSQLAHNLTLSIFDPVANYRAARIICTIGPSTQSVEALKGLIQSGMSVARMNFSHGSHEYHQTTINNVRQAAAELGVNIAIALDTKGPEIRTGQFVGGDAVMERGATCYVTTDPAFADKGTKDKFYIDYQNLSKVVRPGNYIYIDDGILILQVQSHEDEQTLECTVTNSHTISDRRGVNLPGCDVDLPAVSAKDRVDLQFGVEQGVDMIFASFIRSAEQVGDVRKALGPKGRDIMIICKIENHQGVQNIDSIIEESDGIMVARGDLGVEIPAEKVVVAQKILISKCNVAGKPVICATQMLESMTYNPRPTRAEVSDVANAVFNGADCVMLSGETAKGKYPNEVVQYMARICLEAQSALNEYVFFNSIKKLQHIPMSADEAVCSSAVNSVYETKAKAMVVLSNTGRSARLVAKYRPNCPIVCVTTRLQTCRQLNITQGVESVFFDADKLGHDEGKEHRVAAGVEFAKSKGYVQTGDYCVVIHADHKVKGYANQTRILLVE
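0.1 nM LmPK, 0.5 mM PEP, 0.1 mM ADP; 50 mM imidazole pH 7.2, 7 mM MgCl2, 50 mM KCl; 1 h RT. Kinase-Glo luminescence readout, normalized to no-enzyme (full inhibition) and uninhibited wells.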
NS1 function inh – influenza NS1 inhibition. Potency, µM (series often up to 46.1 µM). actives 0.4% (n = 270,000). AID 2326; calls by dose curve; note: actives are rising curves; nearly all actives have a fitted effect of over 50% in size
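In this qHTS, NS1 from influenza A is expressed in budding yeast, where it slows growth. Cells are switched from glucose to 2% galactose medium (pH 6.0, -URA), treated with compound, and growth recovery is read at OD600.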
Sm TGR inh – blocks Schistosoma mansoni thioredoxin glutathione reductase; purified TGR, DTNB reduction, TNB absorbance 405 nm; Potency, µM (highest dose often 114 µM), usual class: inhibitors; Q962Y6; AID 485364; actives 3% (n = 360,000); note: nearly all actives have a fitted effect of over 60% in size
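TGR 20 nM + NADPH 100 uM (dispensed conc.), cpd preinc 15 min RT; start with NADPH (500 uM addition) then DTNB (15 mM addition). Kinetic TNB absorbance, 405 nm filter. Four-parameter Hill fit across titration.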
TbPYK inhibitor – T. brucei pyruvate kinase inhibition; TbPYK enzyme, Kinase-Glo Plus ATP luminescence, 45 min; Potency, µM (titrated, usually from 76.8 µM), most hits filed as inhibitors; actives 0.12% (n = 410,000); note: nearly all actives have a fitted effect of over 50% in size
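Screened from lowest to highest concentration, compounds were pinned into TbPYK/substrate mixtures, and ADP (130 uM final) was added. Plates sat at room temperature for 45 min prior to Kinase-Glo Plus detection by luminescence.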
SARS PLP yeast – SARS-CoV PLP inhibition in yeast. S. cerevisiae expressing SARS-CoV PLpro, growth rescue. Potency, µM (top dose mostly 32.9 µM), usual class: activators. actives 0.19% (n = 330,000). AID 485353; calls by dose curve; note: nearly all actives have a fitted effect of over 55% in size
RE007 growth inh – less growth of the S. pombe RE007 Vpr strain | S. pombe RE007 Vpr strain, BacTiter-Glo ATP luminescence, 24 h | Potency, µM (highest dose often 92.2 µM), hits mostly inhibitors | actives 0.21% (n = 360,000); active = well fitted falling curve with a large enough effect; inconclusive = small, poorly fitted or top-dose-only effect; inactive = no such curve, though single readings can be large or run the other way; note: nearly all actives have a fitted effect of over 50% in size
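Fission yeast strain RE007, carrying one chromosomally integrated HIV-1 vpr copy, was seeded at OD 0.01 in PMG+AL medium with 23 nL pinned compound. After 24 h at 30 °C and 99% humidity, viability was read by BacTiter-Glo luminescence.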
Of the large screens only hits and unclear results are named; the others gave an inactive call. Rows were chosen to be rich in hits. Some 3.3% of all compounds tested hit in one or more screens of this group. Unless noted, calls come from the whole dose curve; as a rule, active = well fitted curve in the direction sought with a large enough effect; inconclusive = small, poorly fitted or top-dose-only effect, or another doubt; inactive = no such curve, though single readings can be large; an effect the other way counts as inactive or inconclusive.

COc1ccc(N2C(=O)[C@@H]3[C@H](C2=O)[C@H]2c4ccccc4C=CN2[C@@H]3C(C)=O)cc1	Sm TGR inh 40µM (no result: RE007 growth inh)
COC(=O)C1=C(C)NC(=O)NC1c1ccc(-c2ccc(Cl)cc2)o1 (configuration not stated)	Sm TGR inh 14.1µM
COc1cc(/C=C2/C(=O)ON=C2c2ccccc2)ccc1O	Sm TGR inh 25µM
Cc1ccc(CNC(=O)c2ccc(Cn3nc(C)c(Cl)c3C)o2)cc1	Sm TGR inh 25µM
COC(=O)c1ccccc1NC(=O)Cn1c(=O)n(-c2ccc(C)cc2)c(=O)c2ccccc21	none (no result: LmPK inhibitor, NS1 function inh, SARS PLP yeast, RE007 growth inh)
COCC(C)n1c(COc2ccccc2F)nnc1SCC(=O)c1c(N)n(C)c(=O)n(C)c1=O (configuration not stated)	none
CCOc1ccc(NS(=O)(=O)c2ccc3[nH]c4c(c3c2)CCCCC4)cc1	none (no result: LmPK inhibitor, NS1 function inh, SARS PLP yeast, RE007 growth inh)
COc1ccccc1NC(=O)c1ccc(-n2cccn2)c([N+](=O)[O-])c1	Sm TGR inh 25.1µM
CCCn1c(=O)c2sccc2n2c(CCCC(=O)N3CCN(c4ccccc4OC)CC3)nnc12	none (no result: LmPK inhibitor, NS1 function inh, SARS PLP yeast, RE007 growth inh)
COc1ccc(C(=O)N2CCCN(C)CC2)cc1S(=O)(=O)N(C)Cc1ccccc1	Sm TGR inh 35µM (no result: LmPK inhibitor, NS1 function inh)
N#CC1=C(N)Oc2n[nH]c(-c3cccs3)c2C1c1ccncc1 (configuration not stated)	none (no result: NS1 function inh)
CCCOc1ccc(C2c3c(-c4ccccc4O)n[nH]c3C(=O)N2CCc2ccccc2)cc1OCC (configuration not stated)	none (no result: LmPK inhibitor, NS1 function inh, SARS PLP yeast, RE007 growth inh)
COc1cccc(C(c2sc3nc(-c4ccco4)nn3c2O)N2CCOCC2)c1 (configuration not stated)	none (no result: LmPK inhibitor, NS1 function inh, SARS PLP yeast, RE007 growth inh)
Cc1ccc(CNC(=O)c2ccc(CSCc3ccc(Cl)cc3)o2)cc1	Sm TGR inh 40µM (no result: LmPK inhibitor, NS1 function inh, SARS PLP yeast, RE007 growth inh)
CC1Cn2c(nnc2C23CC4CC(CC(C4)C2)C3)S1 (configuration not stated)	none
O=C(O)/C=C\C(=O)NCc1ccccc1	none
CC1S/C(=N/N=C/c2ccco2)N(Cc2ccccc2)C1=O (configuration not stated)	Sm TGR inh 35.5µM
O=C(O)/C=C\C(=O)Nc1ccccc1C#Cc1ccc(Br)cc1	Sm TGR inh 44.7µM, RE007 growth inh 44.7µM
O=C(O)/C=C/C(=O)Nc1ccccc1SC(F)(F)F	Sm TGR inh 8.91µM
O=C(/C=C/c1ccco1)N1CCN(c2ncccn2)CC1	Sm TGR inh 20µM
NC(=O)c1ccccc1NC(=O)/C=C/C(=O)O	none
CN(C)c1ccc(-c2nc3ccccn3c2Nc2ccc3c(c2)OCCO3)cc1	none (no result: LmPK inhibitor, NS1 function inh, SARS PLP yeast, RE007 growth inh)
Brc1ccc(-c2nc3ncccn3c2NC2CCCCC2)o1	Sm TGR inh 35µM
Oc1c(Cl)cccc1Cc1cc(Cl)cc(Cl)c1O	RE007 growth inh 35.5µM (no result: LmPK inhibitor, NS1 function inh, Sm TGR inh, SARS PLP yeast)
Cc1ccc(-c2nc3cnccn3c2Nc2c(C)cccc2C)o1	Sm TGR inh 14µM, RE007 growth inh inconclusive
Cc1ccc(C(=O)Nc2nc(-c3ccco3)c(-c3ccco3)s2)o1	Sm TGR inh 4.5µM (no result: LmPK inhibitor, NS1 function inh)
CC1=CC(=O)C=CC1=Nc1ccc(N(C)C)cc1	TbPYK inhibitor 35µM (no result: LmPK inhibitor, NS1 function inh, Sm TGR inh, SARS PLP yeast)
COc1ccc(C(=O)NC(=S)NCc2cccnc2)cc1Br	none
COc1ccc(C(C)=O)cc1COC(=O)CSCC(=O)Nc1ccc(C)cc1	Sm TGR inh 35µM (no result: LmPK inhibitor, NS1 function inh)
CCOc1ccccc1CNC(=O)c1oc2c(c1C)-c1[nH]ncc1CC2	none (no result: LmPK inhibitor, NS1 function inh, SARS PLP yeast, RE007 growth inh)
COc1ccc(NC(=O)CN(c2cccc(C)c2C)S(=O)(=O)c2ccccc2)cc1OC	none (no result: LmPK inhibitor, NS1 function inh, SARS PLP yeast, RE007 growth inh)
Cc1ccn2c(Nc3ccc(F)cc3)c(-c3ccc(C)o3)nc2c1	none (no result: LmPK inhibitor, NS1 function inh, SARS PLP yeast, RE007 growth inh)
COC(=O)c1c(N2C(=O)CC(Sc3ncccc3C(=O)O)C2=O)sc(C)c1C (configuration not stated)	Sm TGR inh 20µM
CC(=O)c1ccc(N2CCN(C(=O)c3cc4c(s3)-c3ccccc3OC4)CC2)cc1	none (no result: LmPK inhibitor, NS1 function inh, SARS PLP yeast, RE007 growth inh)
Cc1oc2cc([N+](=O)[O-])c(O)c([N+](=O)[O-])c2c1C(=O)c1ccc(Cl)cc1	Sm TGR inh inconclusive
CC1CN(c2sc(S(C)(=O)=O)nc2S(=O)(=O)c2ccc(Cl)cc2)CC(C)O1 (configuration not stated)	Sm TGR inh 14.1µM
COc1cc(C2c3c(oc4ccccc4c3=O)C(=O)N2c2nnc(C(C)C)s2)cc(OC)c1OC (configuration not stated)	none (no result: LmPK inhibitor, NS1 function inh, SARS PLP yeast, RE007 growth inh)
O=C(CCNc1ccccc1)c1ccc2c(c1)OCO2	Sm TGR inh 2.24µM, RE007 growth inh 31.6µM
